High-throughput results: PubChem BioAssay, several laboratories
Cav3 T inh: Cav3.2 calcium influx blockers – cell-based, Fluo-4 calcium fluorescence, FDSS, MLSMR library, primary screen. Voltage-dependent T-type calcium channel subunit alpha-1H (Homo sapiens), O95180. B-score at 10 µM. Cav3.2-expressing cells; hits give low values. 100,000 tested, 4% active;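 active = single-dose well whose peak fluorescence ratio is a statistical outlier from its plate by either plate-standardised score or position-corrected B-score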
Pyk2 oligo antag: antagonists of Pyk2 self-association, primary screen, Q293 cells, FERM NanoBiT luminescence, HTS; 99,000 tested, 0.83% active; Protein-tyrosine kinase 2-beta (Homo sapiens), Q14289; hits give low values; z-score (the deposit names both 25 µM and 10 µM);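 active = Z-score of -3 or lower, scaled per plate to the spread of control and sample wells; inactive = z-score above -3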;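 also: negative z-score means lost luminescence so less FERM oligomerization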
CYP2C9 activ: human CYP2C9 activators, primary screen, biochemical, luminescence | Cytochrome P450 2C9 (Homo sapiens), P11712 | recombinant CYP2C9, luciferin-H conversion; hits give high values; factor 1 = untreated enzyme, 0 = blocked | activation factor at 5 µM | 96,000 tested, 1.4% active | AID 1024, 2008;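 active = activation factor of 2 or more for CYP2C9 at a 5 µM dose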;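 also: 0 = sulfaphenazole-blocked wells and 1 = vehicle-only wells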
CYP2C9 inhib: blockers of cytochrome P450 2C9 activity – biochemical, luminescence, ADME assay, primary screen. CYP2C9 Supersomes, luciferin-H conversion. inhibition, % at 5 µM. 96,000 tested, 20% active;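 active = blocking of liver enzyme CYP2C9 beyond about 50% at 5 µM, limit read from the data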
CYP2C19 activ: human CYP2C19 activators, primary screen, biochemical, luminescence; Cytochrome P450 2C19 (Homo sapiens), P33261; recombinant CYP2C19, luciferin-H EGE luminescence; hits give high values; 0 = fully inhibited enzyme, 1 = untreated enzyme; activation factor at 5 µM; 96,000 tested, under 10 active; AID 1025, 2008;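 active = activation factor of at least 2 at 5 µM in the primary screen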;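 also: 0 = wells with 2.5 mM tranylcypromine and 1 = vehicle-only wells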
CYP2C19 inh: blockers of cytochrome P450 2C19 activity – biochemical, luminescence, ADME assay, primary screen; CYP2C19 Supersomes, luciferin-H EGE luminescence, 30 min; P33261; AID 778, 2007; inhibition, % at 5 µM; 96,000 tested, 21% active;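 active = CYP2C19 inhibition above a set limit at 5 µM in the primary screen, cut at about 50% in these data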;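 also: plate controls were negative control wells for no effect and 2.5 mM tranylcypromine positive control for full effect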
Numbers without * were called inactive; · = not tested or not shown. An excerpt weighted towards active compounds, which were near 27% of everything screened.

SMILES | Cav3 T inh | Pyk2 oligo antag | CYP2C9 activ | CYP2C9 inhib | CYP2C19 activ | CYP2C19 inh
COc1ccc(C(=O)N2CCCC(c3nc(-c4cc(OC)c(OC)c(OC)c4)no3)C2)cc1 (configuration not stated) | -2.2 | -0.87 | 0.3 | 66* | 0.7 | 31
Cn1c(SCC(=O)N2CCCc3ccccc32)nnc1-c1ccccc1 | 2.5 | 0.99 | 1 | 4 | 0.6 | 39
CS(=O)(=O)c1ccc(CNC(=O)C2(C(F)(F)F)C/C(=C/CCO)CCCO2)cc1 (configuration not stated) | -0.34 | · | · | · | · | ·
CC(=O)Nc1ccc(S(=O)(=O)N2CCC(n3cnc4cc(F)ccc43)CC2)cc1 | 0.8 | 0.34 | 0.4 | 60* | 0.7 | 26
N#Cc1nc(-c2ccccc2F)oc1NCCN1CCOCC1 | 0.38 | · | 0.7 | 27 | 0.4 | 64*
N#CC1=C(N)N(c2ccccc2)C(c2ccco2)C1(C#N)C#N (configuration not stated) | 1.3 | -1.2 | 0.5 | 54* | 0.7 | 31
COc1ccc(-n2c(CNC(=O)c3cc(OC)c(OC)c(OC)c3)n[nH]c2=S)cc1 | -0.9 | 0.39 | 1 | -1 | 1 | 4
O=C(COC(=O)c1cnccn1)c1ccc2c(c1)CCCC2 | 0.15 | 0.17 | 1.3 | -28 | 1 | 0
O=C1c2cccnc2C(Nc2ccccc2)N1Cc1ccco1 (configuration not stated) | 1.3 | 0.47 | 0.8 | 15 | 0.8 | 18
O=C(NCc1ccccc1)C(c1ccc(F)cc1)N(Cc1ccc2c(c1)OCO2)C(=O)Cn1nnc(-c2cccs2)n1 (configuration not stated) | -5.1* | -1.1 | · | · | · | ·
COc1cccc(CNC(=O)c2ccc(S(=O)(=O)N3CCCC3)cc2)c1 | 0.82 | -0.06 | 0.1 | 86* | 0.8 | 23
Cc1cccc(NC(=O)CSc2nc(N)cc(N)n2)c1 | 0.85 | 0.35 | · | · | · | ·
O=C(Nc1ccc2c(c1)OCCO2)C1CCCN1S(=O)(=O)c1ccc(Cl)cc1 (configuration not stated) | -0.5 | 1.4 | 0 | 96* | 0.1 | 88*
COCCn1nnnc1CN(CCc1ccccc1)Cc1cc2ccc(C)cc2[nH]c1=O | -2.3 | -0.05 | 0.7 | 31 | 0.5 | 46
CSc1nccn1CC(=O)Nc1ccc(F)cc1 | 0.0089 | 0.28 | 0.9 | 7 | 0.4 | 63*
Cc1cc(C)n(S(=O)(=O)/C=C/c2ccccc2)n1 | 1.5 | 0.45 | 1.2 | -24 | 0.3 | 74*
O=C(Nc1cccc(C(F)(F)F)c1)N(Cc1ccc(Cl)cc1)CC(O)C(F)(F)F (configuration not stated) | -2.8 | -0.06 | 0.6 | 37 | 0.5 | 48
O=C(C(Cc1ccccc1)n1cccc1)N1CCN(Cc2ccccc2)CC1 (configuration not stated) | -1.4 | · | 0.4 | 62* | 0.8 | 23
O=C1OC(/C=C/c2ccc(Cl)cc2)=NC/1=C/c1ccco1 | · | 0.3 | · | · | · | ·
N#C/C(=C/c1ccc(Sc2nc3ccccc3[nH]2)o1)c1cccc(F)c1 | -4.5* | -3.2* | 0 | 95* | 0.1 | 92*
COc1cc(C2Nc3cccc4cccc(c34)N2)cc(OC)c1O | · | -1.3 | · | · | · | ·
COc1cccc(C(=O)Nc2ccc(NC(=O)C(C)(C)C)cn2)c1 | 0.67 | -0.06 | 1.1 | -13 | 1 | -3
Cc1cc(C(=O)CSc2nc3ccccc3[nH]2)c(C)n1Cc1ccco1 | · | 0.73 | · | · | · | ·
O=C(c1cccs1)N1CCOCC1 | -0.59 | -0.05 | 1 | 2 | 1.1 | -5
COc1ccc(C(C)=O)cc1CN1C(=O)NC2(CCCCCC2)C1=O | 0.69 | -1.2 | 0.7 | 29 | 0.1 | 88*
SMILES | Cav3 T inh | Pyk2 oligo antag | CYP2C9 activ | CYP2C9 inhib | CYP2C19 activ | CYP2C19 inh
COc1cc2c(cc1OC)C(C)N(C(=O)c1cc3ccccc3o1)CC2 (configuration not stated) | -0.49 | -1.6 | 0.7 | 33 | 0.6 | 42
CCOC(=O)c1sc(-c2ccccc2)cc1N | -0.028 | -0.57 | 0.2 | 80* | 0.1 | 90*
CCc1ccccc1NC(=O)CSc1nc(-c2ccccc2)nn1C(=O)c1cccc([N+](=O)[O-])c1 | -0.96 | · | 0.3 | 74* | 0.2 | 76*
COC(=O)c1ccc(Oc2c(C(F)(F)F)oc3c(CN4CCN(C)CC4)c(O)ccc3c2=O)cc1 | 0.61 | -0.4 | 1 | 1 | 0.9 | 10
COc1cc(C)c(C(C)C)cc1S(=O)(=O)NCCCn1ccnc1 | 0.13 | 0.25 | 0 | 99* | 0 | 100*
CCSc1nnc(NC(=O)CCc2ccccc2)s1 | -0.11 | 0.91 | 0.7 | 33 | 0.5 | 49
O=C1CC(NCc2ccc3c(c2)OCO3)C(=O)N1CCc1ccccc1 (configuration not stated) | 0.067 | -0.02 | 0.5 | 47 | 0.3 | 75*
COc1ccc(S(=O)(=O)Cc2ccc(C(=O)NC3CC3)o2)cc1 | 0.11 | · | 2.2* | -124 | 0.8 | 16
Fc1ccc(CN2CCCCCCC2)cc1 | -0.87 | -0.91 | 0.9 | 7 | 0.8 | 18
CCC/C(=N\NC(=O)c1csc(C)c1C)c1cccs1 | -1 | -0.47 | 1.2 | -19 | 0.3 | 67*
CCOC(=O)COc1ccc(S(=O)(=O)NCC2CCCO2)cc1 (configuration not stated) | 0.29 | -0.98 | · | · | · | ·
CCc1nc(SCC(=O)Nc2nccs2)c2oc3ccccc3c2n1 | · | -0.91 | 0.2 | 76* | 0.6 | 38
CCOC(=O)Nc1nc2ccccc2s1 | 0.32 | 0.11 | 0.7 | 29 | 1.1 | -10
CCOC(=O)COc1ccc(S(=O)(=O)Nc2cccc(SC)c2)cc1 | -0.33 | 0.87 | 0.2 | 78* | 0.1 | 88*
Cc1csc(NC(=O)Cc2nn(C)c(=O)c3ccccc23)n1 | -0.028 | 0.42 | 0.8 | 16 | 1.1 | -7
COc1cc(/C=C2/N=C(c3ccccc3)OC2=O)c(F)cc1OCc1ccccc1 | -1.3 | · | · | · | · | ·
O=C(CCN1CCN(c2ccc(Cl)cc2)CC1)Nc1ccccc1F | 0.27 | 0.34 | 0.5 | 51* | 0.7 | 32
COc1cccc(C2N(c3cccc(Cl)c3)C(=O)C3CCCN32)c1OC (configuration not stated) | -1.7 | · | 0.3 | 70* | 0.2 | 78*
CCN(CCCNC(=O)CNC(=O)Cn1cnc2ccccc2c1=O)c1cccc(C)c1 | -3.9* | 1.6 | 0.7 | 34 | 0.9 | 8
O=C(NCc1ccco1)c1ccccc1-c1ccc(C(F)(F)F)cc1 | -1.2 | -1.6 | 0.7 | 34 | 0.6 | 39
CCOc1cc(/C=C2\N=C(C)OC2=O)cc(Br)c1OCCc1ccccc1 | -0.76 | -0.05 | 0.3 | 70* | 0.7 | 28
O=C(CSc1nc2cc(Cl)ccc2s1)c1cc2ccccc2o1 | · | 0.4 | 0.9 | 6 | 1.1 | -7
